Consider 8 compounds from PubChem BioAssay (NCI).

The panel holds about 83,000 compounds, 20% with a hit somewhere; the sample as a whole holds those more often.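 Single-dose data. Exposure time 48 hours. Values below 10 considered active.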 Unmarked numbers belong to inactive results. Active and inactive are the calls of the source.

Among the test systems are SR leukemia; RPMI-8226 leukemia; OVCAR-8 ovarian; OVCAR-5 ovarian; OVCAR-4 ovarian; SK-OV-3 ovarian; IGROV1 ovarian; OVCAR-3 ovarian; HS 578T breast; NCI/ADR-RES ovarian; T-47D breast; BT-549 breast; MDA-MB-435 melanoma; SW-620 colon; MCF7 breast; HCT-116 colon; HCC-2998 colon; KM12 colon.
What all share (experiment): NCI-60 one-dose screen, 48 h (100 = growth as untreated, 0 = no growth, -100 = all killed)
Holding throughout (conditions): 10 µM unless noted

Regarding `CCn1c(Cc2ccccc2Nc2c(Cl)cccc2Cl)nnc1SCC(=O)Nc1ccccc1C(F)(F)F`, the growth in the test with SR leukemia is 79.8%; in the test on RPMI-8226 leukemia it was 76.4%; in the test on OVCAR-8 ovarian, 92.8%; with OVCAR-5 ovarian, 110%; in the test on OVCAR-4 ovarian, 79%; in the test on SK-OV-3 ovarian it was 96.1%. Also, the growth was 79.4% in the test with IGROV1 ovarian; 99.9% with OVCAR-3 ovarian; 94.9% in the test on HS 578T breast; 87.4% with NCI/ADR-RES ovarian; 47.6% in the test on T-47D breast; 94.4% in the test with BT-549 breast. For the same compound, the growth with MDA-MB-435 melanoma is 99.5%; in the test with SW-620 colon, 99.3%; with MCF7 breast, 86.3%; in the test with HCT-116 colon, 77.8%; with HCC-2998 colon it was 99.9%; in the test on KM12 colon, 97.6%.
Regarding `C[C@@H]1CC2C3CCC4=CC(=O)C=C[C@]4(C)[C@@]3(Cl)[C@@H](O)C[C@]2(C)[C@@]1(OC(=O)c1ccco1)C(=O)CCl` (some centres undefined), the growth in the test with SR leukemia was 54.6%; in the test on RPMI-8226 leukemia, 55.9%; in the test with OVCAR-8 ovarian it was 53%; in the test with OVCAR-5 ovarian, 83.1%; in the test with OVCAR-4 ovarian, 67.7%; in the test with SK-OV-3 ovarian, 54.1%. Moreover, the growth in the test with IGROV1 ovarian was 76.3%; in the test on OVCAR-3 ovarian it was 89.3%; with HS 578T breast, 67.2%; in the test on NCI/ADR-RES ovarian, 39.9%; with T-47D breast, 97.1%; with BT-549 breast it was 27.9%. The growth in the test with MDA-MB-435 melanoma was 73.4%; with SW-620 colon, 95.3%; with MCF7 breast, 58.9%; in the test on HCT-116 colon, 57.4%; in the test on HCC-2998 colon, 75.9%; in the test on KM12 colon, 76.9%.
For `Cc1cc(-c2ccc(N=Nc3c(S(=O)(=O)O)cc4cc(S(=O)(=O)O)cc(O)c4c3O)c(C)c2)ccc1N=Nc1c(S(=O)(=O)O)cc2cc(S(=O)(=O)O)cc(O)c2c1O`, the growth in the test with SR leukemia is 148%; with RPMI-8226 leukemia, 114%; in the test with OVCAR-8 ovarian, 99.5%; with OVCAR-5 ovarian it was 99.4%; with OVCAR-4 ovarian, 103%; with SK-OV-3 ovarian it was 88.9%. The growth with IGROV1 ovarian was 80.6%; in the test on OVCAR-3 ovarian, 120%; with HS 578T breast, 78.6%; with NCI/ADR-RES ovarian, 108%; with T-47D breast, 92.2%; in the test on BT-549 breast, 108%. Also, the growth in the test on MDA-MB-435 melanoma is 103%; in the test on SW-620 colon it was 114%; in the test with MCF7 breast it was 101%; in the test on HCT-116 colon, 109%; in the test on HCC-2998 colon it was 106%; in the test with KM12 colon it was 114%.
Regarding `CS(=O)(=O)c1ccc(C(=O)N/N=C/c2ccccc2Cl)cc1`, the growth was 92.5% in the test on SR leukemia; 115% with RPMI-8226 leukemia; 97.1% in the test on OVCAR-8 ovarian; 109% with OVCAR-5 ovarian; 95.9% in the test with OVCAR-4 ovarian; 88.3% in the test on SK-OV-3 ovarian. Besides, the growth in the test on IGROV1 ovarian was 107%; with OVCAR-3 ovarian, 103%; in the test on HS 578T breast, 98.1%; with NCI/ADR-RES ovarian, 106%; with T-47D breast it was 87.5%; in the test with BT-549 breast it was 92.7%. Moreover, the growth in the test on MDA-MB-435 melanoma is 106%; in the test with SW-620 colon, 97.3%; with MCF7 breast, 93.3%; in the test with HCT-116 colon, 94.3%; in the test with HCC-2998 colon it was 95.8%; with KM12 colon, 100%.
Turning to `CCOC(=O)C1OC2(CCCC2)OC1C(=O)OCC` (centres undefined), the growth was 104% in the test on SR leukemia; 84.8% with RPMI-8226 leukemia; 108% in the test on OVCAR-8 ovarian; 110% in the test with OVCAR-5 ovarian; 118% in the test with OVCAR-4 ovarian; 105% with SK-OV-3 ovarian. In addition, the growth in the test with IGROV1 ovarian is 96.6%; with OVCAR-3 ovarian, 122%; in the test on HS 578T breast, 105%; in the test with NCI/ADR-RES ovarian, 117%; with T-47D breast it was 98.4%; in the test with BT-549 breast it was 98.9%. Further, the growth in the test with MDA-MB-435 melanoma is 112%; with SW-620 colon, 113%; with MCF7 breast, 98.2%; in the test on HCT-116 colon, 98%; in the test on HCC-2998 colon, 104%; with KM12 colon, 104%.
For `CCOC(=O)N1C2CCC(C2)N1C(=O)OCC`, the growth was 101% in the test on SR leukemia; 101% in the test on RPMI-8226 leukemia; 101% in the test with OVCAR-8 ovarian; 100% with OVCAR-5 ovarian; 95.3% in the test on OVCAR-4 ovarian; 104% in the test with SK-OV-3 ovarian. For the same compound, the growth in the test on IGROV1 ovarian is 108%; in the test on OVCAR-3 ovarian, 113%; with HS 578T breast, 111%; with NCI/ADR-RES ovarian, 108%; with T-47D breast, 108%; with BT-549 breast, 101%. The growth is 113% with MDA-MB-435 melanoma; 105% with SW-620 colon; 90.1% with MCF7 breast; 103% in the test with HCT-116 colon; 104% in the test on HCC-2998 colon; 112% with KM12 colon.
Take `CNCCCn1c2c(c3ccc(Cl)cc3c1=O)C(=O)c1cc(OC)cnc1-2`: the growth is -33.5% (active) with SR leukemia; -56.3% (active) with RPMI-8226 leukemia; 40.8% in the test on OVCAR-8 ovarian; 91.9% in the test with OVCAR-5 ovarian; 58.8% with OVCAR-4 ovarian; 23.7% with SK-OV-3 ovarian. Further, the growth with IGROV1 ovarian was 50.3%; with OVCAR-3 ovarian it was 49.3%; in the test on HS 578T breast it was 71.7%; with NCI/ADR-RES ovarian, 46.5%; with T-47D breast, 40%; in the test on BT-549 breast, 45.9%. Moreover, the growth was 55.8% in the test with MDA-MB-435 melanoma; -63.6% (active) in the test on SW-620 colon; -45.4% (active) in the test with MCF7 breast; -81.4% (active) in the test on HCT-116 colon; 71.3% with HCC-2998 colon; 40.7% in the test on KM12 colon.
With `COc1ccc2[nH]cc(C3(c4c[nH]c5ccc(OC)cc45)C(=O)Nc4ccc(F)cc43)c2c1`, the growth in the test on SR leukemia is 11.8%; with RPMI-8226 leukemia, 40.9%; with OVCAR-8 ovarian it was 94.4%; in the test with OVCAR-5 ovarian it was 94.1%; with OVCAR-4 ovarian it was 86.7%; with SK-OV-3 ovarian, 94.5%. The growth is 74.2% in the test on IGROV1 ovarian; 86.6% in the test with OVCAR-3 ovarian; 73.4% in the test on HS 578T breast; 94% with NCI/ADR-RES ovarian; 93.7% with T-47D breast; 80.1% with BT-549 breast. For the same compound, the growth was 9.03% (active) in the test on MDA-MB-435 melanoma; 25.9% in the test with SW-620 colon; 66.2% with MCF7 breast; 69% in the test with HCT-116 colon; 72% with HCC-2998 colon; 51.1% in the test with KM12 colon.
